# Source: PubChem BioAssay (several laboratories)
# Mcl1 Bid PPI – Mcl-1/Bid interaction inhibition; Q07820; TR-FRET Mcl-1/Bid-Dy647 peptide binding, 1536-well; inhibition, % at 21.7 µM; hit rate 0.97% among 220,000; AID 1021;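 active = compounds that cut the binding signal by more than half at the single screening dose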;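 also: His-tagged Mcl-1 with europium anti-His antibody binding Bid BH3 peptide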
# 14-3-3 Bad PPI – disrupts binding of bovine 14-3-3 zeta to phospho-Bad peptide; P63103; TR-FRET 14-3-3zeta/Dy647-pBad peptide displacement, 1 h; inhibition, % at 21.7 µM; hit rate 0.71% among 220,000; AID 781;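 active = inhibition above about 70%, limit read from the data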
# Mcl-1 Bim block – human Bim-Mcl-1 interaction inhibition | Bead-based flow cytometry, Bim peptide-Mcl-1 binding | inhibition, % at 10 µM | hit rate 0.1% among 190,000 | AID 1009; in the data active = inhibition above about 40%
# NCF1 inh – p47phox (human) inhibition | AID 1274 | hit rate 0.53% among 220,000 | inhibition, % at 24.7 µM | P14598 | p47phox/p22phox peptide binding, fluorescence polarization, 2 h
# eIF4E 4G PPI – blocks eIF4E binding to eIF4G | P63073+Q04637 | TR-FRET eIF4E-eIF4GI(517-606) binding, 2 h | inhibition, % at 21.7 µM | hit rate 0.37% among 220,000
# Target sequence (P63073 whole entry, looked up): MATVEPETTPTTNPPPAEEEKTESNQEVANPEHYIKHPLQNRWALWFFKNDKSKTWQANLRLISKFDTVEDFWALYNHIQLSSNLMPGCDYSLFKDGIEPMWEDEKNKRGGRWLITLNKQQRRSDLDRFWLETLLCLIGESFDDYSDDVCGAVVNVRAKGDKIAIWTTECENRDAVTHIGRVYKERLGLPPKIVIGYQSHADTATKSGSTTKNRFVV
# Target sequence (Q04637 whole entry, looked up): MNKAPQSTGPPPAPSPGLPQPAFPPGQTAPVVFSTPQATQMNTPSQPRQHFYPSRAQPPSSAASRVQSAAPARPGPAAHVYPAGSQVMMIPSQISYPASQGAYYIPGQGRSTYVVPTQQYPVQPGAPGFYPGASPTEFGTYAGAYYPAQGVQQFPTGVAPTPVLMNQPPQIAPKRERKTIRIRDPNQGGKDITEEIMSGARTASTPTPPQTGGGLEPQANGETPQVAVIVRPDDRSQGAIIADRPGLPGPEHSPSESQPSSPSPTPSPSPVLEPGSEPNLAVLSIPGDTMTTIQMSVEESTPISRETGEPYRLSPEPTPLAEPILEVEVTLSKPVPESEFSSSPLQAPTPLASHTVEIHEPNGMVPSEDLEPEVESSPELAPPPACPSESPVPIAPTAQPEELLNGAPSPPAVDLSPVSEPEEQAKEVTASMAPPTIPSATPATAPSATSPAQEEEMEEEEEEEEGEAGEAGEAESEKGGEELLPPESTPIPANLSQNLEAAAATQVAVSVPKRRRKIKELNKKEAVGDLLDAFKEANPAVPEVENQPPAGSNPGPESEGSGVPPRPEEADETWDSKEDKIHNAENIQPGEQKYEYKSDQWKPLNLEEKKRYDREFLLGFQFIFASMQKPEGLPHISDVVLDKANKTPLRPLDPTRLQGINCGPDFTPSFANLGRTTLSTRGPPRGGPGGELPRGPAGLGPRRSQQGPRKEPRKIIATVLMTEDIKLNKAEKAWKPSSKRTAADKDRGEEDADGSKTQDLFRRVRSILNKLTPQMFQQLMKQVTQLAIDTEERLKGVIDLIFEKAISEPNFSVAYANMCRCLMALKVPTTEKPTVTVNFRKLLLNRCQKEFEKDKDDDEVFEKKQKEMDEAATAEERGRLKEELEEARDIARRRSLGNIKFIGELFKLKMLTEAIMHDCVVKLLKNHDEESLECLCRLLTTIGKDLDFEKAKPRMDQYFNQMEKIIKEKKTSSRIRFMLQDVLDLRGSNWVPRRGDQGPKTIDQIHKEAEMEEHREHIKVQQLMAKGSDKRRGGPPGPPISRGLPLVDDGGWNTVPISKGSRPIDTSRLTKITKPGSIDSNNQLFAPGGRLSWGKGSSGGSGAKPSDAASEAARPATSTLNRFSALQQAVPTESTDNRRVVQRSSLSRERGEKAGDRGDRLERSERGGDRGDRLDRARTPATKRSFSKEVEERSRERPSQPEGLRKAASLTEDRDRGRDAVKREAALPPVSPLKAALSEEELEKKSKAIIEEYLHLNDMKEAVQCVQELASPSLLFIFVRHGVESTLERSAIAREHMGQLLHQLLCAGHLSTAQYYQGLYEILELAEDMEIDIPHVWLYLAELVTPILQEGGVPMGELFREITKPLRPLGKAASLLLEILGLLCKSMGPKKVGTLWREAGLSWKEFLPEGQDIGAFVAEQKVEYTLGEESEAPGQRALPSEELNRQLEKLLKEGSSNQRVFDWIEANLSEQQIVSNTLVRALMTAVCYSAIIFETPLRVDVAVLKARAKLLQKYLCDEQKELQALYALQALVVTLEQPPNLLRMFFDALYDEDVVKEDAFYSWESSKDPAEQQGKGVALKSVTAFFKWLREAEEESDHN
# Mcl1 Noxa PPI – disrupts binding of human Mcl-1 to Noxa peptide; TR-FRET Mcl-1/Noxa peptide binding, 2 h; inhibition, % at 21.7 µM; hit rate 1.5% among 220,000;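 active = compounds that cut the protein-peptide binding signal by more than 50% relative to plate controls in a single-dose test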;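 also: His-tagged Mcl-1 with rhodamine Noxa BH3 peptide and terbium anti-His antibody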
# Hits are given with their value; i = inactive; nt = not tested or not shown; + = active, no number. Only some compounds are listed: those with a hit (about 3.4% of all), similar ones and a draw of the others.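 The calls were made as follows, unless noted: active = inhibition above about 30% (limit read from the data); inactive = the rest.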
SMILES,Mcl1 Bid PPI,14-3-3 Bad PPI,Mcl-1 Bim block,NCF1 inh,eIF4E 4G PPI,Mcl1 Noxa PPI
O=C(CSc1nnc2scc(-c3ccccc3)n12)N1CCN(Cc2ccccc2)CC1,95,i,i,i,i,i
CCOC(=O)C1=C(C)N(c2ccc(C)cc2)C(=O)/C1=C\c1cccs1,i,i,i,i,i,51.9
Cc1cc(C)c(C)c(S(=O)(=O)N2CCN(c3ccc(O)cc3)CC2)c1C,i,i,i,i,i,i
COc1ccccc1-n1c(C)nc2cc(C(=O)O)ccc21,i,i,i,39.3,i,nt
COc1ccc(CN2C=C3C(=O)C(C)(OC(=O)C4CCCC4)C(=O)C=C3C=C2c2ccsc2)cc1 (stereo not given),i,i,nt,i,i,i
CC1(C)C(c2cccs2)=[N+]([O-])C2(CCCCC/C2=N\O)N1O (stereo not given),57,i,i,i,i,i
Cc1ccc(-c2nnc3ccc(SCC(=O)NCc4ccco4)nn23)cc1,i,i,i,i,i,i
Cc1c(C(=O)C(=O)NCC2CCCO2)c2ccccc2n1C (stereo not given),i,i,i,i,i,i
Nc1nnc(CC(=O)N2CCCCC2)s1,i,i,i,i,46,i
COc1ccc(/C=C2\SC(=O)N(CC(=O)NN3CCN(C)CC3)C2=O)cc1OC,i,i,nt,i,i,i
CCOC(=O)C1CCCCN1Cc1cccc(F)c1 (stereo not given),i,71,i,i,i,i
CC(=O)C1=C(S(=O)(=O)c2ccc(C)cc2)CS(=O)(=O)C1,i,i,i,i,i,78
CC1CC(C)CN(CCCNC(=O)c2csc3c2CCCC3)C1 (stereo not given),i,i,i,i,i,i
CCc1ccc(NC(=O)Cn2cccc2)cc1,i,i,i,i,i,i
O=C(Nc1ccc(N2CCCCC2)cc1)c1ccc(F)cc1F,i,i,nt,i,i,i
O=[N+]([O-])c1cc(Cl)cc(/C=N\Nc2ccccn2)c1O,73.0,i,i,i,i,i
Cc1ccc(/C=N\NC(=O)C2CC(=O)N(c3ccccc3)C2)o1 (stereo not given),i,i,nt,i,i,i
O=C(Nc1nc(-c2ccccn2)cs1)c1ccc([N+](=O)[O-])o1,i,i,nt,i,i,90
CC1=CC(C)(C)N2C(=O)C3(NCCc4c3[nH]c3ccccc43)c3cccc1c32 (stereo not given),i,i,i,i,i,i
O=C(Nc1ncc2c(n1)CC(c1ccccc1)CC2=O)c1ccco1 (stereo not given),i,i,i,i,i,i
COc1ccc(/C=C2\SC(=S)N(c3cccnc3)C2=O)cc1,i,i,nt,i,i,i
CCn1c(C)nc2cc(C(=O)NNC(=S)NC(=O)c3ccccc3)ccc21,i,i,i,i,i,i
O=C(Cn1c(-c2ccccc2)noc1=O)N1CCC(Cc2ccccc2)CC1,i,i,40,i,i,i
O=C(NCC1CCCN(Cc2ccccc2F)C1)c1cccc(C(F)(F)F)c1 (stereo not given),i,i,i,i,i,i
COc1ccc(CCNc2ccncn2)cc1,i,72.4,i,i,i,i
SMILES,Mcl1 Bid PPI,14-3-3 Bad PPI,Mcl-1 Bim block,NCF1 inh,eIF4E 4G PPI,Mcl1 Noxa PPI
COc1ccc(C(=O)NCC(=O)N2CCc3ccccc3C2)cc1,i,i,i,79,i,i
CCc1ccccc1NS(=O)(=O)c1ccc2[nH]cc(C(=O)NCC3CCCO3)c(=O)c2c1 (stereo not given),59.4,i,i,i,i,72.2
COC(=O)C(CC(C)C)NC(=O)c1ccc(F)cc1 (stereo not given),98,i,i,i,i,i
Cc1ccc(C2=[N+]([O-])C3(CCCCC/C3=N\NC(N)=O)N(O)C2(C)C)o1 (stereo not given),i,i,i,i,i,i
N#Cc1c(NC(=O)c2cccc(S(=O)(=O)Nc3ccc(C(=O)O)cc3)c2)sc2c1CCCC2,i,i,nt,i,i,77
CC(Oc1ccc(Cl)cc1Cl)C(=O)N(C)c1ccccc1 (stereo not given),94,i,i,i,i,i
COc1ccc(N/C(=N/c2nc(C)cc(C)n2)NC(=O)c2ccccc2)cc1,i,i,nt,i,i,i
Cn1c(=O)c(C(=O)CSc2nnc(Nc3ccccc3)s2)c(N)n(Cc2ccccc2)c1=O,i,i,i,i,i,70.3
O=c1c2c(nc3cc(-c4ccccc4)[nH]n13)CCS2,i,i,i,i,i,61
COc1ccc(/C=C/S(=O)(=O)NCc2ccccc2)cc1OC,i,i,i,i,i,i
CCOc1ccc(NS(=O)(=O)c2ccc3[nH]cc(C(=O)NCC4CCCO4)c(=O)c3c2)cc1 (stereo not given),i,i,i,i,i,i
COC(=O)c1cc(NC(=O)Cn2c(=O)cnc3ccccc32)cc(C(=O)OC)c1,62,i,i,i,i,i
Cc1c(NC(=S)NC(NC(=O)C(C)C)C(Cl)(Cl)Cl)c(=O)n(-c2ccccc2)n1C (stereo not given),96,i,i,i,i,i
CCOC(=O)C1CCCCN1Cc1cc(Cl)ccc1O (stereo not given),i,nt,i,i,nt,i
Cc1[nH]c2ccc(F)cc2c1CCN(Cc1cccnc1)C(=S)Nc1cccc(F)c1,i,i,i,i,i,i
CCOc1ccc(NC2=C(Cl)C(=O)N(Cc3ccccc3)C2=O)cc1,i,i,i,i,i,i
CC(C)CCC(CCN1CCCC1)c1ccc2c(c1)OCO2 (stereo not given),i,i,nt,i,i,75
CCOC(=O)CSc1nc(N)c(C(=O)Nc2ccc(N(C)C)cc2)s1,i,i,i,i,i,90
Clc1ccccc1Cc1noc(CN2CCN(c3cnccn3)CC2)n1,i,i,i,32,i,i
Cn1nc(-c2ccc(Cl)cc2)c2cc(C(=O)NCCN3CCOCC3)sc21,94,i,i,i,i,i
CCN1CCCC1CNC(=O)c1ccc(N2CCOCC2)c(NS(=O)(=O)c2ccc(OC)cc2)c1 (stereo not given),i,i,i,i,i,i
COc1ccc(F)c(CN2CCC(N3CCC(C(=O)N4CCOCC4)CC3)CC2)c1,i,i,i,i,i,i
CC1CCc2c(sc(Nc3nc4c(F)cccc4s3)c2C(N)=O)C1 (stereo not given),i,i,i,i,i,101
Cc1c(C(=O)OCc2ccccc2)[nH]c2c1C(=O)CC(c1ccco1)C2 (stereo not given),71.5,i,i,i,i,60.9
CC(=O)Nc1ccc(C(=O)Nc2nc(-c3cccnc3)cs2)cc1,i,i,i,i,i,i
SMILES,Mcl1 Bid PPI,14-3-3 Bad PPI,Mcl-1 Bim block,NCF1 inh,eIF4E 4G PPI,Mcl1 Noxa PPI
COc1ccccc1N1C(=O)C(Cl)=C(Nc2ccccc2O)C1=O,i,i,i,i,i,75.8
Cc1ccc(O)c(NC2=C(Cl)C(=O)N(Cc3ccccc3)C2=O)c1,56.2,i,i,i,31.4,87.7
N=C1C(c2nc(-c3ccc(Cl)cc3)cs2)=C(O)CN1CCCN1CCOCC1,i,i,i,i,i,i
CNC(=O)CN(C1CCCCC1)S(=O)(=O)c1ccc(OC)c(Cl)c1,98,i,i,i,i,i
Cn1ccnc1SCC(=O)Nc1ccc2c(c1)OC(F)(F)O2,i,i,i,i,i,i
COc1ccc(OC)c(-c2csc(NC(=O)CSc3ccc(Br)cc3)n2)c1,i,i,i,i,i,i
COCCn1c(SCC(=O)N2CCCc3ccccc32)nc2ccccc2c1=O,i,i,i,68,i,i
